# Screens deposited in PubChem by National Center for Advancing Translational Sciences (NCATS).
# This is a sample that favours compounds with a hit; in the whole collection about 5.3% have one here.
# Six1-Eya2 blk – Six1/Eya2 interaction inhibition; Q15475+O00167; AlphaScreen GST-Six1/His-Eya2 binding, biochemical; active compounds read low; activity change, % (test concentration not listed); actives 0.56% (n = 360,000); AID 651725; in the data active = activity change below about -65%; inconclusive = mostly about -30% to -63%; note: % is set by controls: 0 for no effect and ±100 for the full control effect
# Target sequence (O00167 whole entry, looked up): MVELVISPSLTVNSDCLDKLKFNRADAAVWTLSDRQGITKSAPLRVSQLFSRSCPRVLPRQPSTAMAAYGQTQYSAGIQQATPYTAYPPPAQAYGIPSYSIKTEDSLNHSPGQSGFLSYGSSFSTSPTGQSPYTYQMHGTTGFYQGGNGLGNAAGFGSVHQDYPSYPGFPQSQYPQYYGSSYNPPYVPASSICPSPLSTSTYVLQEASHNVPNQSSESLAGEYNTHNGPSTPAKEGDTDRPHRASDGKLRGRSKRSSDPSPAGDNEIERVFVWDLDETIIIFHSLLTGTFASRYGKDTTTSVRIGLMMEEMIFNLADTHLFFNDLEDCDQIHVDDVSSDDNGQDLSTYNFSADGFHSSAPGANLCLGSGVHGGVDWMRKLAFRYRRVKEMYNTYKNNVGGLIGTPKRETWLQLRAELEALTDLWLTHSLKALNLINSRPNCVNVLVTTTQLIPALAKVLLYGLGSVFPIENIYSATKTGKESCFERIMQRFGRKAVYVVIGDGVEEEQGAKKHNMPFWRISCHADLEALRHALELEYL
# Target sequence (Q15475 whole entry, looked up): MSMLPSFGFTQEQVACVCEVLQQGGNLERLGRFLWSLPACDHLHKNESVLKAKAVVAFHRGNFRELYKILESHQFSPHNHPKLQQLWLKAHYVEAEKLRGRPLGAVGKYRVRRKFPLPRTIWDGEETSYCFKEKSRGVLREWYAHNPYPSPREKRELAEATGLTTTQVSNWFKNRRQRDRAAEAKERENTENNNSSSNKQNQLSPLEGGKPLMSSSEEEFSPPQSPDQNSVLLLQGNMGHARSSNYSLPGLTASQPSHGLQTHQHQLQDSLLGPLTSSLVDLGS
#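 Six1/Eya2 binding was read as AlphaScreen signal after compounds were pinned into GST-Six1 plus His-tagged Eya2 (5X stock 250/500 nM) in pH 8.0 Tris/NaCl/TCEP buffer, beads added, then incubated 1 h, 37 C, dark.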
# JMJD2A Tudor – blocks the human JMJD2A Tudor domain. O75164. AlphaScreen JMJD2A-Tudor / H3K4me3 peptide binding. Potency, µM (titrated, usually from 114 µM), for the others: at the highest dose activity change, negative = inhibition, hits mostly inhibitors. actives 4.4% (n = 390,000). AID 504339; note: potency is the fitted concentration of half-maximal effect; % is set by controls: 0 for no effect and ±100 for the full control effect; nearly all actives have a fitted effect of over 50% in size
# TDP1 inh – inhibitors of human tyrosyl-DNA phosphodiesterase TDP1; recombinant TDP1, AlphaScreen DNA substrate cleavage; Potency, µM (titrated, usually from 130 µM), without a hit: at the highest dose activity change, negative = inhibition, hits mostly inhibitors; actives 0.28% (n = 350,000); note: potency is the fitted concentration of half-maximal effect; % is set by controls: 0 for no effect and ±100 for the full control effect; nearly all actives have a fitted effect of over 40% in size
#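 AlphaScreen read-out: signal falls as enzyme removes the 3' tyrosine-FITC from a 5'-biotinylated DNA oligo (15 nM, 5 min, RT). Enzyme was E. coli-made recombinant Tdp1 at 1 nM, exposed to compound for 15 min beforehand; beads 10 ug/ml, 10 min.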
# HP1b chromo inh – inhibitors of HP1-beta chromodomain binding to methylated histone tails. P83916. Potency, µM (titrated, usually from 114 µM), for inactives: at the highest dose activity change, negative = inhibition, most hits filed as inhibitors. AID 540317. actives 0.56% (n = 390,000). AlphaScreen HP1-beta / biotin-H3K9me3 peptide binding; note: potency is the fitted concentration of half-maximal effect; nearly all actives have a fitted effect of over 70% in size
#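 AlphaScreen: HP1-beta (50 nM) preformed 30 min with biotin-H3(1-18)K9me3 peptide (50 nM) in PBS pH 7.4, 0.01% Tween-20. Compound added for 30 min at RT, then streptavidin donor/nickel chelate acceptor beads (10 ug/mL) for 30 min.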
# BAZ2B block – BAZ2B (human) inhibition. Potency, µM (titrated, usually from 114 µM), for the others: top-dose activity change, negative = inhibition, actives largely listed as inhibitors. AID 504333. AlphaScreen BAZ2B-H3K14Ac peptide displacement. Q9UIF8. actives 4.4% (n = 360,000); note: potency is the fitted concentration of half-maximal effect; % is set by controls: 0 for no effect and ±100 for the full control effect; nearly all actives have a fitted effect of over 60% in size
#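 In this displacement format the biotinylated H3(5-23) peptide acetylated at Lys14 serves as ligand at 50 nM, with BAZ2B at 50 nM in PBS pH 7.4 containing 0.01% Tween-20. Donor and acceptor beads are 10 ug/mL final.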
# CtBP-E1A inh – CtBP/E1A binding inhibition | AlphaScreen GST-E1A/His-CtBP binding, 1536-well; active compounds read low | activity change, % (concentration not given with the values) | actives 0.49% (n = 340,000); in the data active = activity change below about -65%; inconclusive = mostly about -30% to -63%; note: % is set by controls: 0 for no effect and ±100 for the full control effect
#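 Homogeneous bead-based format: GST-tagged E1A captured on glutathione donor beads, His-tagged CtBP on nickel acceptor beads; compounds precede bead addition by 2 h at 37 °C.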
# Starred values were filed as active, the others as inactive; ? = inconclusive; nt = no result shown; ! = not active in a repeat; [ ] = remark or other dose. Unless noted, calls come from the whole dose curve; as a rule, active = well fitted inhibition curve with a large enough effect; inconclusive = small, poorly fitted or top-dose-only effect; inactive = no such curve, though single readings can be large or run the other way.
SMILES,Six1-Eya2 blk,JMJD2A Tudor,TDP1 inh,HP1b chromo inh,BAZ2B block,CtBP-E1A inh
CSc1cccc(-c2nnc(NC(=O)c3cccc(N4C(=O)CCC4=O)c3)o2)c1,-26,?,5%[0.505 µM],7%,?,-30
COc1cccc(-c2nc(NC3CCCC3)c3ccccc3n2)c1O,-24,?,nt,-16%,35µM*,-27
O=C1C(Cl)=C(NCc2cccnc2)C(=O)c2ccccc21,-17,-36%,nt,-8%,50µM*,?
O=C(N/N=C/c1ccc(F)cc1)c1cc(-c2ccco2)nc2ccccc12,?,?,nt,22µM*,2.8µM*,-4
Cc1ccc(NC(=O)CSc2nnc(-c3cccs3)n2Cc2ccco2)cc1,-10,?,9%,-8%,?,-9
O=[N+]([O-])c1ccccc1/C=N/N1CCN(c2ccc(Cl)cc2)CC1,?,?,7%,?,14µM*,-21
C=CCn1c(C)cc(-c2csc(NC)n2)c1C,0,40µM*,8%,?,nt,-9
N#Cc1ccc(NC(=O)COCc2cc(-c3ccco3)on2)cc1,nt,-3%,1%,3%,-2%,nt
C=CCn1c(O)c(C2=c3ccccc3=NC2=O)sc1=Nc1ccc(O)cc1,?,22µM*,nt,?,22µM*,-4
Cc1cc(C)c(-n2c(C)cc(/C=C3/NC(=O)NC3=O)c2C)c(C)c1,-13,?,8%,?,50µM*,-3
Cc1c(C)c2c(OCC(=O)O)cc3c(c2oc1=O)CCC(C)(C)O3,-11,-1%,nt,58%,-17%,nt
O=c1c(-c2ccco2)[n+]([O-])c2ccccc2n1OCc1ccccc1,-8,50µM*,0%,?,29%,nt
CCOc1ccc(/C=C/c2nc(C#N)c(N3CCN(c4ccc(OC)cc4)CC3)o2)cc1,nt,-20%,5%,-15%,-2%,nt
COc1cc(/C=N/NC(=O)c2ccccc2O)ccc1OCC(=O)Nc1ccccc1,-20,-24%,nt,58%,79µM*,0
O=C1CCc2cc(S(=O)(=O)Nc3ccc4ccccc4c3)ccc2N1,nt,-22%,2%,nt,nt,nt
COc1ccc(-n2c(-c3ccccc3)cc3c2CCCC3=O)cc1,?,32µM*,-4%,?,11µM*,?
O=C(O)COc1ccc(C=C2SC(=S)N(c3ccccc3)C2=O)cc1,-15,-35%,nt,1%[57 µM],nt,-92*
CCCCC(c1nnnn1C1CCCC1)N1CCN(C(=O)c2ccco2)CC1 (stereo not drawn),4,-17%,7%,17%,79µM*,-2
CCN1C(C(=O)c2ccccc2)=C(OC(=O)COc2ccc(C)cc2)c2ccccc2S1(=O)=O,nt,50µM*,4%,-3%,?,nt
O=S(=O)(c1ccc(-c2csc(=Nc3ccccc3)n2CCCN2CCOCC2)cc1)N1CCOCC1,-28,?,9%,?,40µM*,-13
C=Cc1cc(F)c(S(=O)(=O)N2CCN(S(=O)(=O)c3ccc4c(c3)OCCO4)CC2)cc1F,nt,-8%,1%,nt,nt,nt
O=C(CSc1nc(NS(=O)(=O)c2ccccc2)cc(=O)[nH]1)Nc1ccccc1Cl,5,0%,4%,20%,?,-2
O=C1NC2c3c(I)sc(I)c3C(=O)C2O1 (stereo not drawn),10,-23%,nt,25%,nt,1
Cc1ccc(-n2ncc3c(N4CCCCCC4)ncnc32)cc1,nt,51%,-3%,93%,29%,nt
COc1ccc(CCNCC(=O)N2C(C)CCCC2C)cc1OC (stereo not drawn),-7,0.79µM*,0%,?,79µM*,-2
SMILES,Six1-Eya2 blk,JMJD2A Tudor,TDP1 inh,HP1b chromo inh,BAZ2B block,CtBP-E1A inh
CN1C(C(=O)c2ccccc2)=C(NC(=O)c2ccc(F)cc2)c2ccccc2S1(=O)=O,nt,-13%,nt,15%,-20%,nt
COc1cc(C2C=C(C(=O)O)Nc3ncnn32)ccc1O (stereo not drawn),nt,79µM*,-5%,27%,-32%,nt
COc1cc(-c2noc(CSc3nc(-c4ccccc4)cc(=O)[nH]3)n2)cc(OC)c1OC,nt,-18%,0%,23%[57 µM],2%,nt
COc1ccc(NC(=O)C(NS(=O)(=O)c2cccc3nsnc23)C(C)C)cc1OC (stereo not drawn),nt,-28%,3%,20%,-38%,nt
Cc1ccc(S(=O)(=O)OC[C@@H]2CN3[C@H](c4ccc(Br)cc4)[C@H](C)CC[C@H]3C(=O)O2)cc1,nt,nt,6%[21 µM],nt,nt,nt
CC(OCC(O)CNCC1COc2ccccc2O1)c1ccc(Cl)cc1 (stereo not drawn),5,2.2µM*,-4%,?,79µM*,1
COC(=O)c1cccc(-n2sc3ccccc3c2=O)c1,-14,14µM*,1%,-28%,6.3µM*,-11
CCCCN1C(=O)N(C)C2C1N(C)C(=O)N2CCCC (stereo not drawn),3,-28%,2%,-5%,-5%,7
O=C(Nc1nnc(-c2ccncc2)o1)c1ccc2ccccc2c1,-5,-22%,4%,38%,79µM*,-18
CCOC(=O)C1=C(N)n2c(s/c(=C\c3ccco3)c2=O)=C(C(=O)OC(C)C)C1c1ccco1 (stereo not drawn),-15,?,13%[56.1 µM],-29%,?,-8
CCOC(=O)c1c(C)[nH]c(C)c1S(=O)(=O)NCC(=O)Nc1ccc(C)cc1C,nt,-19%,5%,8%,-10%,nt
O=C(COC(=O)c1cccc(NC(=O)c2ccc(Br)cc2)c1)c1ccc(Cl)cc1,nt,2%,nt,28%,0%,nt
Cc1cccc(NS(=O)(=O)c2nnc(NC(=O)C3CCCCC3)s2)c1,-1,-15%,4%,34%,6.3µM*!,-1
COC1=C(Nc2ccc(C)cc2)C(=O)c2ccccc2C1=O,-86*,10µM*,11%,16µM*,7.9µM*,-90*
O=C(N=Nc1c(O)[nH]c2ccccc12)c1cc(-c2cccs2)[nH]n1,-10,-31%,?,13%,50µM*,-9
Cc1ccc(OCCN2CCCCCC2)c(C)c1,4,-23%,4%,8%,-6%,-5
Cc1ccc(NC(=O)Cn2c(=O)oc3cc(S(=O)(=O)NCc4ccccc4)ccc32)cc1,nt,-2%,-1%,58%,-1%,nt
COc1ccc(CN2CCSCC2)cc1C,-2,8.9µM*,-5%,?,79µM*,2
COc1ccc(NC(=O)C2CCCN(S(=O)(=O)c3ccc(Br)s3)C2)cc1 (stereo not drawn),nt,-10%,0%[12.3 µM],19%,-4%,nt
O=C1c2ccccc2NC(c2ccc(O)c(O)c2)N1c1ccccc1Cl (stereo not drawn),16,-18%,3%,-5%,40µM*,nt
Oc1ccc(CN2CCN(c3ccccc3)CC2)c2cccnc12,-74*,-31%,7%,22%,?,-75*
O=C(CSc1ncc2c(n1)-c1cc(Cl)ccc1N(Cc1ccccc1F)S2(=O)=O)Nc1cccc(C(F)(F)F)c1,nt,2%,-3%,9%,2%,nt
